Screens: PubChem, National Center for Advancing Translational Sciences (NCATS)
BAZ2B block – BAZ2B (human) inhibition; Q9UIF8; AlphaScreen BAZ2B-H3K14Ac peptide displacement; Potency, µM (series often up to 114 µM), most hits filed as inhibitors; hit rate 4.4% among 360,000; also: nearly all actives have a fitted effect of over 60% in size
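BAZ2B 50 nM plus b-H3(5-23)K14Ac 50 nM, PBS pH 7.4/0.01% Tween-20, 30 min RT; compound added (max 110 uM), 30 min RT; streptavidin donor/Ni-chelate acceptor beads 10 ug/mL final, 20 min dark; AlphaScreen read.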
HP1b chromo inh – blocks HP1-beta chromodomain binding to methylated histone tails; AID 540317; Potency, µM (titrated, usually from 114 µM), hits mostly inhibitors; hit rate 0.56% among 390,000; AlphaScreen HP1-beta / biotin-H3K9me3 peptide binding; P83916; also: nearly all actives have a fitted effect of over 70% in size
Target sequence (P83916 whole entry, looked up): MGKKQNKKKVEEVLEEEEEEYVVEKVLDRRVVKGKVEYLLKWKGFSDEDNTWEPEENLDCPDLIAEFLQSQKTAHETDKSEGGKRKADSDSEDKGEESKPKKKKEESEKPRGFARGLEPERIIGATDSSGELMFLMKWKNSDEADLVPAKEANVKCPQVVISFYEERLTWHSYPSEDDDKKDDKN
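Compound inhibition of the preformed complex between 50 nM HP1-beta and 50 nM biotinylated H3K9me3 peptide was read by AlphaScreen. Buffer was PBS pH 7.4 with 0.01% Tween-20. Incubations ran 30 min at room temperature, with 10 ug/mL donor/acceptor beads.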
G9a block – blocks human histone lysine methyltransferase G9a; hit rate 8.8% among 350,000; Potency, µM (series often up to 102 µM), most hits filed as inhibitors; AID 504332; G9a H3K9 monomethylation, AlphaScreen, 2 h; Q96KQ7; also: nearly all actives have a fitted effect of over 75% in size
Target sequence (Q96KQ7 913-1193 limits assumed): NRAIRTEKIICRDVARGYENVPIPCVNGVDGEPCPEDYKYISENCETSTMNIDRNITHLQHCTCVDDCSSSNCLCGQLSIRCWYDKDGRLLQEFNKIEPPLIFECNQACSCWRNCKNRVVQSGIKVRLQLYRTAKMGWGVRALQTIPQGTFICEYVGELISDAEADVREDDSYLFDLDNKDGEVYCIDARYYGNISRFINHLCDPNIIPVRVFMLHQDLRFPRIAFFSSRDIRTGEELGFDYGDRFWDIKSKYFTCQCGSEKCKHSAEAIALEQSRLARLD
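Compounds were preincubated with 20 nM G9a for 15 min, after which biotinylated H3K9 peptide (500 nM) and SAM (20 uM) started a 2 h room-temperature reaction. Monomethylated product was quantified by antibody-based AlphaScreen chemiluminescence.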
JMJD2A Tudor inh – blocks the human JMJD2A Tudor domain; O75164; AlphaScreen JMJD2A-Tudor / H3K4me3 peptide binding; Potency, µM (highest dose often 114 µM), usual class: inhibitors; hit rate 4.4% among 390,000; AID 504339; also: nearly all actives have a fitted effect of over 50% in size
L3MBTL1 inh – blocks human L3MBTL1; AID 485360; Q9Y468; Potency, µM (highest dose often 57.1 µM), actives largely listed as inhibitors; AlphaScreen L3MBTL1–H3K9me1 peptide binding; hit rate 0.66% among 230,000; also: nearly all actives have a fitted effect of over 60% in size
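Displacement of a biotinylated histone H3(1-15) peptide monomethylated at Lys9 (75 nM) from L3MBTL1 (50 nM) was measured by AlphaScreen after a 30 min room-temperature compound incubation; cefsulodin titration served as intraplate control.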
Numbers stand for hits; - = inactive; ? = inconclusive; . = no result given; [ ] = dose if it differs, or a comment. Sampled rows, rich in hits. Any-hit rate of the full collection: about 11%. Calls follow the shape of the dose curve; as a rule, active = well fitted inhibition curve with a large enough effect; inconclusive = small, poorly fitted or top-dose-only effect; inactive = no such curve, though single readings can be large or run the other way.

SMILES	BAZ2B block	HP1b chromo inh	G9a block	JMJD2A Tudor inh	L3MBTL1 inh
CCc1cccc(OCCCCNCCOC)c1	.	?	7.9µM	7.1µM	-
O=C(C1CCN(S(=O)(=O)c2ccccc2)CC1)N1CCN(Cc2ccc3c(c2)OCO3)CC1	-	-	-	-	.
O=C1COc2ccc(C(=O)NC3CC3)cc2N1	-	-	-	-	.
Cc1csc(=O)n1CC(=O)OCC(=O)NNC(=O)c1ccccc1	-	-	-	-	.
COc1ccc(C2=Nc3ccc(OC(F)(F)F)cc3NC(c3cccnc3)=N2)cc1	-	-	-	?	.
COc1ccc(Cl)cc1NC(=O)CSc1nnc(C2CC2)n1N	-	-	79µM	-	-
Cc1ccc(CNc2cccnc2)cc1	-	-	-	-	.
COc1cccc(CNC(=O)CN2C(=O)CCn3nc(-c4cn(C)c5ccccc45)cc32)c1OC	-	-	-	-	.
COc1cccc(-c2nc(SCc3ccc(C)cc3)n3[nH]c(=O)cc3n2)c1	-	-	-	-	.
COc1ccc(C(=O)Nc2cccc(C(=O)OCc3cc(=O)n4nc(C5CC5)sc4n3)c2)cc1	-	-	-	-	.
O=S(=O)(Nc1ccc(-n2cccc2)cc1)c1ccc(F)cc1	?	?	50µM	-[11.4 µM]	.
Oc1ccc(N=Nc2ccccc2)cc1	?	-	50µM	?	.
COc1ccc(C2NC(=S)NC(C)=C2C(=O)N2CCOCC2)cc1 (centres undefined)	-	-	39.8µM	-	.
Cc1nc2sc(C(c3ccco3)N3CCN(c4cccc(Cl)c4)CC3)c(O)n2n1 (centres undefined)	?	-	12.6µM	?	-
CCOC(=O)C(C)Sc1nc(N2CCOCC2)c2c(c1C#N)CC(C)(C)OC2 (centres undefined)	.	-	.	-	.
Fc1ccc(-c2c[nH]c(=S)n2Cc2ccccc2)cc1	-	-	1.1µM	?	-
COc1ccc2cc(C(c3nnnn3C(C)(C)C)N3CCc4ccccc4C3)c(=O)[nH]c2c1 (centres undefined)	-	.	?	.	-
CN(CC(=O)Nc1ccc(Cl)c(C(F)(F)F)c1)C(=O)c1ccc(N2CCOCC2)c([N+](=O)[O-])c1	-	?	31.6µM	?	-
COc1ccc(Br)cc1CN1CCN(C(=O)c2ccc(OC)c(OC)c2)CC1	50.1µM	?	15.8µM	14.1µM	-
O=C(O)c1cccnc1SCc1ccc([N+](=O)[O-])cc1	-	-	-	-	.
CCn1c(O)c(/C=N/n2cnnc2)sc1=S	?	-	18µM	56µM	-
O=C1CC(c2ccccc2)c2cc(O)ccc2O1 (centres undefined)	-	-	3.55µM	?	-
C#CCOCCOCCOCCNc1nc(N2CCN(C(=O)[C@H](CO)n3cc([C@@H](N)C(C)C)nn3)CC2)nc(N2CCN(C(=O)[C@H](CO)n3cc([C@@H](N)C(C)C)nn3)CC2)n1	.	-	.	79µM	.
COc1ccc(CN2CCN(Cc3ccco3)CC2)cc1OC	28µM	?	8.9µM	20µM	-
CCSc1nnc(NC(=O)C2CCN(C(=O)c3ccco3)CC2)s1	.	-	.	-	.
SMILES	BAZ2B block	HP1b chromo inh	G9a block	JMJD2A Tudor inh	L3MBTL1 inh
CC(=O)Nc1ccn(C2OC(C(COC(C)=O)NC(=O)C(COCc3ccccc3)NC(=O)OC(C)(C)C)C(OC(C)=O)C2OC(C)=O)c(=O)n1 (centres undefined)	.	-	.	-	.
COc1ccccc1NC(=O)c1sc(-c2ccc(Cl)cc2)cc1N	-	-	-	-	.
Cc1ccc(C(=O)C2=C(O)C(=O)N(Cc3cccnc3)C2c2ccc(N(C)C)cc2)o1 (centres undefined)	-	-	35µM	-	.
O=C(c1ccc2c(c1)N(Cc1ccccc1F)C(=O)c1ccccc1S2(=O)=O)N1CCN(c2ccccn2)CC1	-	-	-	-	.
Cc1cccc(NC(=O)CN2C(=O)/C(=C3\SC(=S)N(CC4CCCO4)C3=O)c3ccccc32)c1 (centres undefined)	-	-	-	-	.
O=C(O)CNC(=O)CC1S/C(=N/N=C2\CSC(=O)N2)NC1=O (centres undefined)	6.3µM	-	-	7.1µM	.
COC(=O)c1ccc(N=Nc2ccccc2)cc1	13µM	?	40µM	?	?
O=C(O)CCS(=O)(=O)c1cccc2cccnc12	-	-	?	-	-
Cc1ccc(O)c(C=Nc2cc(C)ccc2O)c1	-	-	-	-	-
CCOc1ccc(N(C(=O)c2ccc(Cl)cc2)S(=O)(=O)c2ccc3c(c2)n(C)c(=O)n3C)cc1	-	-	-	-	.
CC1=NN(c2ccc(C(=O)O)cc2)C(=O)/C1=C/c1ccc(-c2ccccc2F)o1	?	.	7.9µM	.	.
O=C(N/N=C/c1ccccc1Br)C1CC1	.	-	-	-	-
O=C(CN1C(=O)NC2(CCCC2)C1=O)OCC(=O)c1cccc(Cl)c1	-	-	50.1µM	-	-
CCOC(=O)CCCCC(=O)c1[nH]c(=O)[nH]c1CSc1nc(-c2ccccc2)c(C#N)c(=O)[nH]1	35.5µM	-	?	?	-
C=CCn1cccc(/C=C/C(=O)c2ccc(C(C)(C)C)cc2)c1=S	11µM	?	?	32µM	28µM
COc1ccc(C(=O)Nc2nc3ccc(S(C)(=O)=O)cc3s2)cc1	-	-	?	-	-
CS(=O)(=O)c1ccccc1-c1nnc(NC(=O)Cc2ccccc2)o1	25µM	-	?	79µM	.
Cc1ccc(C(=O)CSc2nc3cc(S(=O)(=O)N4CCOCC4)ccc3o2)cc1	-	-	31.6µM	-	-
Cc1ccc(CSc2nnc(SCC(=O)N/N=C/c3c[nH]c4ccccc34)s2)cc1	20µM	-	?	?	.
COc1ccccc1OCCSc1nc2ccc([N+](=O)[O-])cc2s1	?	?	12.6µM	?	-
Cc1ccccc1OCC(=O)N(Cc1ccc(N(C)C)cc1)CC1CCCO1 (centres undefined)	31.6µM	?	15.8µM	44.7µM	.
CCOc1ccc(NC(=S)NCCCN2CCN(c3ccc(OC)cc3)CC2)cc1	35.5µM	-	39.8µM	?	.
Fc1ccccc1N1CCN(Cc2cccnc2)CC1	56µM	?	28µM	1.6µM	-
CCOc1ccc(C(=O)Nc2ccc3oc(-c4cccc5ccccc45)nc3c2)cc1	-	-	-	-	.
Brc1csc(/C=N/Nc2nc3ccccc3s2)c1	-	-	-	-	-
Cc1ccc(C(=O)N=c2sccn2C)cc1S(=O)(=O)N1CCOCC1	-	-	40µM	-	-
Fc1ccccc1NC(=S)NCc1ccc2c(c1)OCO2	-	-	-	-	-
Cc1ccc2nc(-c3ccsc3)c(Nc3ccc(Cl)cc3)n2c1	-	-	-	-	.
